Results filed as inconclusive are left out. Activity calls are given as the source filed them. Unless noted, calls come from the whole dose curve; as a rule, active = well fitted curve in the direction sought with a large enough effect; inconclusive = small, poorly fitted or top-dose-only effect, or another doubt; inactive = no such curve, though single readings can be large; an effect the other way counts as inactive or inconclusive.
Legend:
[1] = target: Cytochrome P450 1A2 (Homo sapiens) (UniProt P05177); experiment: p450-cyp1a2 (AID 410; calls by dose curve; note: potency is the fitted concentration of half-maximal effect)
Method in brief: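 Luminescent demethylation readout: Luciferin-ME (100uM, equal to Km) turned over by 20nM CYP1A2 for 60 min at room temperature after NADPH regeneration addition, following 10 min compound preincubation. Normalization used 57 uM furafylline as full inhibition.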

[2] = NFAT Signaling Pathway (AID 444; active = well fitted curve in either direction with a large enough effect, not every such curve was filed as active;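 note: carbachol stimulus at about its EC50 of 1 µM final; % is set by controls: 0 for no effect and ±100 for the full control effect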); settings: Jurkat NFAT-bla M1, carbachol, beta-lactamase ratio, 5 h; at 7.69 µM (top of the series) unless noted
Method in brief: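 Read-out: CCF4 FRET ratio (460 nm/530 nm) after 1 h RT dye loading, used for %activity and AC50 from titration series. Cells: Jurkat NFAT-β-lactamase/M1 line, treated with compound plus 1 uM carbachol for 5 h, 37 °C.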

[3] = Stat Signaling Pathway (AID 446; active = well fitted curve in either direction with a large enough effect, not every such curve was filed as active;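 note: ME-180 cervical cancer cells given 40 pM IL-6 alongside compound; SIE-controlled beta-lactamase reporter measured as 460/530 nm FRET emission ratio; % is set by controls: 0 for no effect and ±100 for the full control effect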); settings: ME-180 SIE beta-lactamase reporter, IL-6 stimulated, 5 h; at 7.69 µM (top of the series) unless noted
Method in brief: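 Normalization used AC90 stimulation (300 pM IL-6) and AC90 inhibition (125 nM pan-JAK inhibitor at 40 pM IL-6). The underlying signal is SIE-driven beta-lactamase in ME-180 cells after 5 h IL-6 exposure with compound.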

[4] = target: Glucocorticoid receptor (Homo sapiens) (UniProt P04150); experiment: GR-GFP Redistribution (AID 450;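 active = compounds whose dose series gives a full or clear partial fitted curve of increased nuclear translocation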; note: potency is the fitted concentration of half-maximal effect); settings: U2OS GR-GFP nuclear translocation, laser cytometry, 2 h
[5] = target: Glucocorticoid receptor (Homo sapiens) (UniProt P04150); experiment: GR-EFC Redistribution (AID 451; calls by dose curve; note: potency is the fitted concentration of half-maximal effect); settings: CHO-K1 GR-EFC translocation, beta-gal luminescence, 2 h
Method in brief: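 Translocation of GR-ED fusion to nuclear EA restores b-gal, read by luminescence after 1 h room-temperature detection. Engineered CHO-K1 biosensor cells, 1,000/well, exposed 2 h at 37 C to titrations up to 46 uM final.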

[6] = target: Mitogen-activated protein kinase 10 (Mus musculus) (UniProt Q61831); experiment: JNK3 AlphaScreen Assay (AID 530; active = well fitted curve in either direction with a large enough effect, not every such curve was filed as active;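 note: kinase came from lysate of stimulated human HepG2 cells; signal reports phosphorylation of biotinylated GST-cJun 1-79 at Ser73 with 10 µM ATP; % is set by controls: 0 for no effect and ±100 for the full control effect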)
Method in brief: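 qHTS titrations with 15 min compound pre-incubation before adding ATP (10 uM final). Read-out: AlphaScreen of Ser73-phosphorylated biotin-GST-cJun using HepG2 lysate JNK3 activated by IL-1β and TNFα.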

[7] = target: 3',5'-cyclic-AMP phosphodiesterase 4B (Homo sapiens) (UniProt Q07343); experiment: qHTS Assay for Inhibitors of PDE-IV (AID 607; active = well fitted activation curve with a large enough effect in the main read-out, with a control signal flat, not every such curve was filed as active; note: % of control where 0% means no effect)
Method in brief: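 HEK293 ACTOne cells with CNG channel (1000/well), endogenous PDE4; membrane potential dye, compounds up to 22.9 uM final. Fluorescence Ex 535/Em 590; RO 20-1724 (100 uM final) as reference.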

[8] = target: Cytochrome P450 3A4 (Homo sapiens) (UniProt P08684); experiment: qHTS Assay for Inhibitors and Substrates of Cytochrome P450 3A4 (AID 884); note: nearly all actives have a fitted effect of over 50% in size; note: potency is the fitted concentration of half-maximal effect
Method in brief: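 Luminescent readout of luciferin produced by CYP3A4 (20 nM) dealkylation of Luciferin-PPXE, 25 uM (its KM). NADPH-driven reaction ran 60 min at RT after 10 min compound preincubation; data scaled to 57 uM ketoconazole as 100% inhibition.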

[9] = target: Cytochrome P450 3A4 (Homo sapiens) (UniProt P08684); experiment: qHTS Assay for Activators of Cytochrome P450 3A4 (AID 885); note: nearly all actives have a fitted effect of over 65% in size
Method in brief: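 Human CYP3A4 dealkylates Luciferin-PPXE to luciferin, which luciferase detection converts to light. Substrate was at its KM (25uM), buffer 200mM KPO4, reaction 60 min at RT.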

[10] = qHTS Assay for Lipid Storage Modulators (AID 1519; calls by dose curve); settings: Drosophila S3 cells, BODIPY lipid droplet/cell ratio, laser cytometry, cells loaded with oleic acid; for activity change, negative = inhibition: at 57.5 µM (top of the series)
Method in brief: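 Cells seeded at 5,000 per well were treated with compounds over a concentration series and loaded with oleic acid (400 uM, as added). Lipid droplet fluorescence (488 nm excitation, 500-530 nm channel) was read by laser-scanning cytometry and normalized to 20 uM Triacsin C.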

[11] = target: Dual specificity protein kinase CLK4 (Homo sapiens) (UniProt Q9HAZ1); experiment: qHTS Assay for Inhibitors of CDC-like Kinase 4 (Kinase-Glo Assay) (AID 1770); note: nearly all actives have a fitted effect of over 65% in size; note: potency is the fitted concentration of half-maximal effect
Method in brief: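 Substrate mix (RS peptide 100 uM, ATP 1 uM) dispensed, compound pinned in, then Clk4 added to 25 nM final. Incubated 4.5 h at RT; Kinase-Glo reagent added, luminescence read after 5 min.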

[12] = target: Dual specificity protein kinase CLK4 (Homo sapiens) (UniProt Q9HAZ1); experiment: qHTS Assay for Inhibitors of CDC-like Kinase 4 (ADP-Glo Assay) (AID 1771); note: nearly all actives have a fitted effect of over 70% in size; note: potency is the fitted concentration of half-maximal effect
Method in brief: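 ADP production was read by ADP-Glo luminescence after residual ATP depletion, following 1 h room-temperature reaction of 25 nM Clk4, 1 uM ATP and 100 uM RS peptide with MgCl2, EGTA, DTT and Triton X-100.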

[13] = target: Ubiquitin carboxyl-terminal hydrolase 1 (Homo sapiens) (UniProt O94782); experiment: Inhibitors of USP1/UAF1: Pilot qHTS (AID 504865);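 note: rhodamine fluorescence freed from ubiquitin-rhodamine substrate followed over time; top concentration of the series differs between compounds; % is set by controls: 0 for no effect and ±100 for the full control effect; nearly all actives have a fitted effect of over 35% in size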
Method in brief: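 In 50mM HEPES pH 7.8 containing 0.5mM EDTA, 1mM TCEP, 0.1 mg/ml BSA and 0.01% Tween-20, 1nM USP1/UAF1 is exposed to compound for 15 min, then Ub-Rho (150nM final) is added and fluorescence is read over time.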

[14] = target: Cytochrome P450 2C19 (Homo sapiens) (UniProt P33261); experiment: qHTS Assay for Inhibitors and Substrates of Cytochrome P450 2C19 (AID 899); note: potency is the fitted concentration of half-maximal effect; nearly all actives have a fitted effect of over 60% in size
Method in brief: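 5nM enzyme + 10uM Luciferin-H EGE (=KM), 50mM KPO4; cpd pin-transferred, 10 min 37C; NADPH regen, 60 min 37C; stopped w/ luciferin detection reagent, 20 min; luminescence. Normalized to 57uM ketoconazole (AC100).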

[15] = target: Lysosomal acid glucosylceramidase (Homo sapiens) (UniProt P04062); experiment: Glucocerebrosidase-p2 (AID 348; in the data active = potency below about 10 µM; note: potency is the fitted concentration of half-maximal effect); settings: purified GBA, blue fluorogenic substrate, 40 min
Method in brief: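 Normal human glucocerebrosidase (0.2 nM) with blue fluorogenic substrate (80 uM final) in citrate/phosphate pH 5.9 with 10mM sodium taurocholate, 0.01% tween-20; 40 min RT, NaOH/glycine stop; fluorescence Ex 365/Em 440; AC50 from a titration from 0.6 nM upwards.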

[16] = AP1 Signaling Pathway (AID 357; active = well fitted curve in either direction with a large enough effect, not every such curve was filed as active;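 note: ME-180 reporter cells stimulated with EGF at its EC50 level; % is set by controls: 0 for no effect and ±100 for the full control effect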); settings: ME-180 (cervical carcinoma) AP-1-bla reporter, EGF-induced, beta-lactamase ratio, 5 h; at 7.69 µM (top of the series) unless noted
Method in brief: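 Read-out was the 460nm/530nm emission ratio (excitation 405nm) after CCF4 loading for 2.5 hours at room temperature. Cells carried an AP-1-driven beta-lactamase reporter, were stimulated with EC50 EGF plus compound for 5 hours, and AC50 values came from titrations.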

[17] = target: Cytochrome P450 2D6 (Homo sapiens) (UniProt P10635); experiment: qHTS Assay for Inhibitors and Substrates of Cytochrome P450 2D6 (AID 891); note: potency is the fitted concentration of half-maximal effect; nearly all actives have a fitted effect of over 60% in size
Method in brief: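 Luminescent read-out of luciferin formed by 5 nM human CYP2D6 demethylating 30 uM Luciferin-ME EGE (Km level) over 60 min at room temperature after NADPH regeneration addition. Data normalized to full inhibition by 1.43 uM quinidine.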

[18] = target: Dual specificity protein kinase CLK4 (Homo sapiens) (UniProt Q9HAZ1); experiment: qHTS Assay for Inhibitors of CDC-like Kinase 4 (ADP-FP Assay) (AID 1795);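 note: recombinant human CLK4 phosphorylating RS repeat peptide at 1 µM ATP; % is set by controls: 0 for no effect and ±100 for the full control effect; nearly all actives have a fitted effect of over 60% in size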
Method in brief: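 Clk4 6.25 nM; RS peptide 100 uM; ATP 1 uM; 25 mM Tris pH 7.5, 10 mM MgCl2; 1 h reaction. ADP detected via antibody/orange tracer FP displacement; TG003 positive control.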

[19] = measured here: cell count channel max response
[20] = measured here: lipid channel max response

Sequence of Cytochrome P450 1A2 (Homo sapiens) (P05177 whole entry, looked up): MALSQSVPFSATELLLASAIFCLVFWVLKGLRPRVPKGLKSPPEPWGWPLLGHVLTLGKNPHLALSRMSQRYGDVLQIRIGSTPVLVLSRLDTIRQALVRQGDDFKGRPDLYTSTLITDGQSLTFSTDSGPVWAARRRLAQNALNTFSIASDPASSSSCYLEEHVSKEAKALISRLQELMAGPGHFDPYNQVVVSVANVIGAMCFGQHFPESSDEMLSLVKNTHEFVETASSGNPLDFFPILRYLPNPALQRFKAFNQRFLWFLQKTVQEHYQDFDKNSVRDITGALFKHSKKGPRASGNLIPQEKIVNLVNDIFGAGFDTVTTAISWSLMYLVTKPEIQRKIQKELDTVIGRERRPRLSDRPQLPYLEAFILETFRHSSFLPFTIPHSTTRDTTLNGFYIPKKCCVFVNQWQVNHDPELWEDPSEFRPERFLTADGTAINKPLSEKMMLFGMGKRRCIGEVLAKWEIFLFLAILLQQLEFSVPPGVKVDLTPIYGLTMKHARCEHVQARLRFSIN
Sequence of Ubiquitin carboxyl-terminal hydrolase 1 (Homo sapiens) (O94782 whole entry, looked up): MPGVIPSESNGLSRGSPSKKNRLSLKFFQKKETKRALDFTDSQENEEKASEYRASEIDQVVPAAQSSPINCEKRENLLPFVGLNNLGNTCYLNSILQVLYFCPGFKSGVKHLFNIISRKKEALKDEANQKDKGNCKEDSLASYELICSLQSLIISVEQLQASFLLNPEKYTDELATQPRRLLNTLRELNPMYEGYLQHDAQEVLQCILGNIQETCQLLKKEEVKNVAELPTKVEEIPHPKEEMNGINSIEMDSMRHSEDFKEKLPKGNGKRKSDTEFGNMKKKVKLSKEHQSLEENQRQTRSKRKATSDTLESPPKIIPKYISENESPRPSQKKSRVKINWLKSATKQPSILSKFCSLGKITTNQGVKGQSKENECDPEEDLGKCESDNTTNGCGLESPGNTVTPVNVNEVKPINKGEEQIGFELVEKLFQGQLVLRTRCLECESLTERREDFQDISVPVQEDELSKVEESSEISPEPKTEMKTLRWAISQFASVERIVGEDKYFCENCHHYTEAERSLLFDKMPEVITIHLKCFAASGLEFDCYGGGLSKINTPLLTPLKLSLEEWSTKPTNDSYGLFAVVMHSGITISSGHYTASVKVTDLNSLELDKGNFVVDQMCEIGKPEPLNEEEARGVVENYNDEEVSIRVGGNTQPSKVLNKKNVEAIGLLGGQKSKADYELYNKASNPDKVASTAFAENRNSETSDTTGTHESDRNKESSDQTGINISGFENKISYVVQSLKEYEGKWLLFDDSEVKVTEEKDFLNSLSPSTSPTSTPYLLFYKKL
Sequence of Glucocorticoid receptor (Homo sapiens) (P04150 whole entry, looked up, the tested form may be a part): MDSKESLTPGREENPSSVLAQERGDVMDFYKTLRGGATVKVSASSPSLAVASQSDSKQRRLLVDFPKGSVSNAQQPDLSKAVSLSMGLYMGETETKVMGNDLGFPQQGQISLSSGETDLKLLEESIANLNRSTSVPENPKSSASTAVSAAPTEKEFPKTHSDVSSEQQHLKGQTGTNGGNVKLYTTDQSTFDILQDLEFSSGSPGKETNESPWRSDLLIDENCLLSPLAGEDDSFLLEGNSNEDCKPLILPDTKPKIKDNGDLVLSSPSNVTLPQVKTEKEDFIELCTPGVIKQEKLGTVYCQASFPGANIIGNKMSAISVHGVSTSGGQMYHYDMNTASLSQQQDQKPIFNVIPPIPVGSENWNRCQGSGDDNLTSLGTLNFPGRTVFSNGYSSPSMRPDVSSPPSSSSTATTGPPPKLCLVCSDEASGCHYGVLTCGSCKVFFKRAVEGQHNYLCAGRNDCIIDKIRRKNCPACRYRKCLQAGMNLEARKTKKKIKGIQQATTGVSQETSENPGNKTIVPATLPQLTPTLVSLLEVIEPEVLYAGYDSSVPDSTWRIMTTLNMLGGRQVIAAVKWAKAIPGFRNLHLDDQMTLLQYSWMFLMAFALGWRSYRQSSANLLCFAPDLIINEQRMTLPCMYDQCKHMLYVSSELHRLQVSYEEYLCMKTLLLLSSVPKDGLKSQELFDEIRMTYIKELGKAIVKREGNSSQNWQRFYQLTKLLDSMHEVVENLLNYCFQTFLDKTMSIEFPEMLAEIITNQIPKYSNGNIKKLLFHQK
Sequence of Cytochrome P450 3A4 (Homo sapiens) (P08684 whole entry, looked up): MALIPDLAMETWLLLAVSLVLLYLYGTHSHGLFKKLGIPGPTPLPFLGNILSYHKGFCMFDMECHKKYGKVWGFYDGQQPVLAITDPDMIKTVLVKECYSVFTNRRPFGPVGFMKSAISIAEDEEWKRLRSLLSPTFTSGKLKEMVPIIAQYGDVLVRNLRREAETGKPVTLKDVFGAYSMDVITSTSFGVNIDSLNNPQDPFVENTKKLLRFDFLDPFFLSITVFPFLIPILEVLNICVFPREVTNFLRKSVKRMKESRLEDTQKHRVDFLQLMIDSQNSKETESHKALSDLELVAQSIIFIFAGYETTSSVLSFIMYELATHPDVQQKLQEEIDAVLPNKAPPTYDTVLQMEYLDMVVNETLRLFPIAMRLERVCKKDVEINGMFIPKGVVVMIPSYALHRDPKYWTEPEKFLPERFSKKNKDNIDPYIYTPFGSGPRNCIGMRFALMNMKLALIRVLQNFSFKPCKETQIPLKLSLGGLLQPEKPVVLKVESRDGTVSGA
Sequence of 3',5'-cyclic-AMP phosphodiesterase 4B (Homo sapiens) (Q07343 whole entry, looked up): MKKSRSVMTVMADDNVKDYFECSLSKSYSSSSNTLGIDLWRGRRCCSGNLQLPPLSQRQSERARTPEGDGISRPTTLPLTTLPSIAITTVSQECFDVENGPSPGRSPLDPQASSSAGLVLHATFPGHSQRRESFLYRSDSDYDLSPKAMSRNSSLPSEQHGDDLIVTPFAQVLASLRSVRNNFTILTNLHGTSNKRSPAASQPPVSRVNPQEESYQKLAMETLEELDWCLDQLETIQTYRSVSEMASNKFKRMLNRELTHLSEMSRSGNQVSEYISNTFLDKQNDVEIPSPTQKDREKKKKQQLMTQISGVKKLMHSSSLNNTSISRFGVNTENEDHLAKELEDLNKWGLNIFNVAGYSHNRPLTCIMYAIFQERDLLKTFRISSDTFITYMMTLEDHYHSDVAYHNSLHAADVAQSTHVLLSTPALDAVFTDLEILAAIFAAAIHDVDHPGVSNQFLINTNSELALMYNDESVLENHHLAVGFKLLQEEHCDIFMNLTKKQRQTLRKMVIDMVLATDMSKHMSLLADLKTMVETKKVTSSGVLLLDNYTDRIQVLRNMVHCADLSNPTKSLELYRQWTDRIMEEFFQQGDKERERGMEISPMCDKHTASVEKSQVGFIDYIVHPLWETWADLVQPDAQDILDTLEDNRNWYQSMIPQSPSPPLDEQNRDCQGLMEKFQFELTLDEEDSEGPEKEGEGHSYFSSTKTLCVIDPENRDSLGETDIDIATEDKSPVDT
Sequence of Lysosomal acid glucosylceramidase (Homo sapiens) (P04062 whole entry, looked up): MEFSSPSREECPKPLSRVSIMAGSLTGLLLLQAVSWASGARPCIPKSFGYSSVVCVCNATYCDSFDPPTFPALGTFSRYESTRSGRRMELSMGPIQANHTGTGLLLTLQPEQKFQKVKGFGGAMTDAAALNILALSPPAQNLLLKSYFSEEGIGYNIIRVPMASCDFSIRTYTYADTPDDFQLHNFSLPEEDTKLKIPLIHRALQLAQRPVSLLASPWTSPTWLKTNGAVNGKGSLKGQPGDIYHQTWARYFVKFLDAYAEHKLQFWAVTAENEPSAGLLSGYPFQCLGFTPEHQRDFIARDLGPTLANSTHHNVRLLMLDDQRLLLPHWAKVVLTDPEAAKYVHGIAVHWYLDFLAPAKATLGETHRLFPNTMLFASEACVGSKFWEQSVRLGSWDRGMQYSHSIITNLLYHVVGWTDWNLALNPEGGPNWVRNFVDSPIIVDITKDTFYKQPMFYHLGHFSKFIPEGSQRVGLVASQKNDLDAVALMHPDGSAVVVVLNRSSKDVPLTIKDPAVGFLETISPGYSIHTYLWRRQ
Sequence of Dual specificity protein kinase CLK4 (Homo sapiens) (Q9HAZ1 whole entry, looked up): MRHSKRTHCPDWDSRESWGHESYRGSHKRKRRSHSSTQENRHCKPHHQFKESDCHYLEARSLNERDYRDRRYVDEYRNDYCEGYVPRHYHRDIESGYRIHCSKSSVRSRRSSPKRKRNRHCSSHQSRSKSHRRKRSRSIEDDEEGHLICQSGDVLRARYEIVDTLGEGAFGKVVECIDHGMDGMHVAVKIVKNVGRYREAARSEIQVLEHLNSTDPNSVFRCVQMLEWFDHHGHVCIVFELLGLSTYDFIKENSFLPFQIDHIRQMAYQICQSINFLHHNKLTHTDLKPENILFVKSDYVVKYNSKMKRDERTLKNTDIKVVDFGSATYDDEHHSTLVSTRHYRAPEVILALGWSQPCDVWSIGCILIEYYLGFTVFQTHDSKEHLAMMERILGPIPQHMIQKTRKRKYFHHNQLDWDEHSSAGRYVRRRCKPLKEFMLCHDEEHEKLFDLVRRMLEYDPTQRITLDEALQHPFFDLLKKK
Sequence of Cytochrome P450 2D6 (Homo sapiens) (P10635 whole entry, looked up): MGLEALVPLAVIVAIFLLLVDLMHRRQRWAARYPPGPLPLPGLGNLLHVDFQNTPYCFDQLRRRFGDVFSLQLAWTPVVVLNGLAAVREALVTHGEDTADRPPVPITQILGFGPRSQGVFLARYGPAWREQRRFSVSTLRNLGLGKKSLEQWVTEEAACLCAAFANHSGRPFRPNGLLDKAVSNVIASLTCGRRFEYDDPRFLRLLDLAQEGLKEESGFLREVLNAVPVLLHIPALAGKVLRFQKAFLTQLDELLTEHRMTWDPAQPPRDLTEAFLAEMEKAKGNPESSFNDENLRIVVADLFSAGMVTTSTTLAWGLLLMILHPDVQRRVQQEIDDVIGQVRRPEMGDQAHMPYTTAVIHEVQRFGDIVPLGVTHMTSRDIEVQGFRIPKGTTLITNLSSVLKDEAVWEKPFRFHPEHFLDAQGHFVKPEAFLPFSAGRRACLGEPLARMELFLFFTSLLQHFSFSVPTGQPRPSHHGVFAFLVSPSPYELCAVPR

COc1ccccc1-c1ccc2ncnc(NCCN3CCOCC3)c2c1
-4.88%: max response [10, 19]
inactive: activity change, negative = inhibition [2] 5.89% | activity, negative = inhibition [3] -7.65% | Potency [4] > 46 µM | Potency [5] > 46 µM | Potency [6] | Potency [7] | Potency [9] | activity change, negative = inhibition [10] -9.29% | Potency [13]
active: Potency [1] 15.8 µM | Potency [8] 7.94 µM | Potency [11] 14.1 µM | Potency [12] 17.8 µM
-15.2%: max response [10, 20]

COc1ccc(CNc2ncnc3ccc(-c4ccoc4)cc23)c(OC)c1
6.18%: max response [10, 20]
inactive: activity change, negative = inhibition [2] 4.83% | activity, negative = inhibition [3] -19.6% | Potency [4] > 46 µM | Potency [5] > 46 µM | Potency [6] | Potency [9] | activity change, negative = inhibition [10] -9.76% | Potency [13]
active: Potency [1] 1.58 µM | Potency [8] 3.16 µM | Potency [14] 7.94 µM | Potency [11] 0.708 µM | Potency [12] 1 µM
19.6%: max response [10, 19]

COc1ccccc1-c1nc(N(C)C)c2ccccc2n1
active: Potency [1] 0.398 µM | Potency [17] 3.16 µM
4.21%: max response [10, 19]
-1.67%: max response [10, 20]
inactive: Potency [15] > 11.4 µM | activity change, negative = inhibition [16] 19.2% | activity change, negative = inhibition [2] -18.6% | activity, negative = inhibition [3] 31.2% | Potency [4] > 46 µM | Potency [5] > 46 µM | Potency [6] | Potency [7] | Potency [9] | activity change, negative = inhibition [10] -1.18% | Potency [11] | Potency [12] | Potency [13]

CN1CCN(c2ncc3nc(-c4cccs4)c(=O)n(Cc4cccs4)c3n2)CC1
inactive: Potency [15] > 11.4 µM | Potency [4] > 9.22 µM | Potency [5] > 46 µM | Potency [7] | Potency [9] | activity change, negative = inhibition [10] -5.19% | Potency [11] | Potency [18] | Potency [13]
active: Potency [1] 15.8 µM
2.92%: max response [10, 19]
-4.19%: max response [10, 20]

O=c1c(-c2cccs2)nc2cnc(N3CCNCC3)nc2n1C1CC1
inactive: Potency [15] > 11.4 µM | activity change, negative = inhibition [16] 5.15% | activity change, negative = inhibition [2] 0.706% | activity, negative = inhibition [3] 14.5% | Potency [4] > 9.22 µM | Potency [5] > 46 µM | Potency [6] | Potency [9] | activity change, negative = inhibition [10] 1.95% | Potency [11] | Potency [18] | Potency [13]
active: Potency [1] 2 µM | Potency [8] 6.31 µM
-0.825%: max response [10, 20]
1.24%: max response [10, 19]

CN1CCN(c2ncc3nc(CCc4ccccc4)c(=O)n(C)c3n2)CC1
active: Potency [1] 12.6 µM
18.3%: max response [10, 20]
18.8%: max response [10, 19]
inactive: Potency [15] > 11.4 µM | activity change, negative = inhibition [16] 14.9% | activity change, negative = inhibition [2] 1.74% | activity, negative = inhibition [3] -2.48% | Potency [4] > 9.22 µM | Potency [5] > 46 µM | Potency [6] | Potency [7] | Potency [8] | activity change, negative = inhibition [10] 3.14% | Potency [11] | Potency [12] | Potency [13]

From PubChem BioAssay (NCATS)
